According to PubChem BioAssay (Tox21):
Results filed as inconclusive are left out. Entries that show only a call come without a potency. The source made the active and inactive calls. Unless noted, calls come from the whole dose curve; as a rule, active = well fitted curve in the direction sought with a large enough effect in the repeat runs; inconclusive = weak or mixed curves; inactive = no such curve, though single readings can be large; an effect the other way counts as inactive or inconclusive. Positions of bridges follow the written chain, without caps; N, C: chain ends. Non-standard residues stand in square brackets, D forms with d. Residues, ends and D or L forms follow the SMILES beside them. Orn = NCCC[C@H](N)C(=O)O; Mpa = O=C(O)CCS

Columns and labels:
[1] = qHTS assay for small molecule agonists of the p53 signaling pathway (AID 651631; calls by dose curve; note: nearly all actives have a fitted effect of over 15% in size; note: potency is the fitted concentration of half-maximal effect)
Method in brief: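 Readout was fluorescence from the LiveBLAzer FRET substrate, applied for 2 h at room temperature after 16 h compound exposure at 37 °C. Cells were the p53RE-bla HCT-116 line, with beta-lactamase driven by p53 response elements.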

[2] = qHTS assay for small molecules that induce genotoxicity in human embryonic kidney cells expressing luciferase-tagged ATAD5 (AID 651632); note: nearly all actives have a fitted effect of over 15% in size
Method in brief: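 Luminescent reporter readout, HEK293T ATAD5-luc line: 16 hr drug exposure (37C, 5% CO2) followed by Amplite, 30 min RT.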

[3] = qHTS assay for small molecule agonists of the p53 signaling pathway - cell viability (AID 651633; calls by dose curve; note: series mostly up to about 83 µM; nearly all actives have a fitted effect of over 30% in size)
Method in brief: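 Viability counter-read: CellTiter-Glo luminescence (30 min, room temperature) in the same p53RE-bla plates. These plates had been exposed to compounds for 16 h at 37 C.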

[4] = qHTS assay for small molecules that induce genotoxicity in human embryonic kidney cells expressing luciferase-tagged ATAD5 - cell viability (AID 651634; calls by dose curve; note: nearly all actives have a fitted effect of over 25% in size)
Method in brief: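 Viability read: CellTiter-Fluor fluorescence, 30 min at 37C. Cells: HEK293T, luciferase-tagged ATAD5. Exposure: 15.5 hr, 37C, 5% CO2, compound or DMSO vehicle.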

[5] = qHTS assay for small molecule disruptors of the mitochondrial membrane potential - cell viability (AID 720634; calls by dose curve;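 note: human HepG2 liver cancer cells; series mostly up to about 83 µM; nearly all actives have a fitted effect of over 20% in size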)
Method in brief: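 HepG2, 1 hr compound, 37 C. ATP luminescence via CellTiter-Glo, 30 min RT, same well as m-MPI.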

[6] = qHTS assay for small molecule disruptors of the mitochondrial membrane potential (AID 720635); note: potency is the fitted concentration of half-maximal effect
Method in brief: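 Mitochondrial membrane potential tracked with Mito-MPS dye, red aggregates (ex 540/em 590 nm) against green monomers (ex 490/em 535 nm). Compound treatment 1 hr at 37C, dye 30 min in HepG2.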

[7] = qHTS assay to test for compound auto fluorescence at 590 nm (red) in HepG2 cells (AID 720674)
Method in brief: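 We screened compounds on adherent HepG2 cells, incubating them for an hour at 37 C in 5% CO2 before reading emission at 590 nm under 540 nm excitation; values reflect equivalence to Rose Bengal sodium fluorescence.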

[8] = qHTS assay to test for compound auto fluorescence at 535 nm (green) in HepG2 cells (AID 720675)
[9] = qHTS assay to test for compound auto fluorescence at 460 nm (blue) in HEK293 cells (AID 720678)
Method in brief: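 Cells were seeded and left to adhere for 4-5 hr at 37C. Compounds were then pin-transferred. After an overnight incubation at 37C under 5% CO2, intrinsic fluorescence at 405/460 nm was measured and referenced to triamterene.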

[10] = qHTS assay to test for compound auto fluorescence at 590 nm (red) in HEK293 cells (AID 720679)
Method in brief: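 Each well held 2,000 HEK293 cells in medium containing 10% dialyzed FBS. Following 4-5 hr attachment at 37C, 23 nL test compound or DMSO was added; plates sat overnight, and red fluorescence (540/590nm) was recorded.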

Row | Structure (SMILES) | Potency [1] | Potency [2] | Potency [3] | Potency [4] | Potency [5] | Potency [6] | Potency [7] | Potency [8] | Potency [9] | Potency [10]
1 | CC(C)CN(C[C@@H](OP(=O)(O)O)[C@H](Cc1ccccc1)NC(=O)O[C@H]1CCOC1)S(=O)(=O)c1ccc(N)cc1 | inactive | inactive | inactive | inactive | inactive | inactive | inactive | inactive | inactive | inactive
2 | O=C[C@H](O)[C@@H](O)[C@H](O[C@H]1O[C@H](CO)[C@@H](O[C@H]2O[C@H](CO)[C@@H](O)[C@H](O)[C@H]2O)[C@H](O)[C@H]1O)[C@H](O)CO | inactive | inactive | inactive | inactive | inactive | inactive | inactive | inactive | inactive | inactive
3 | CN1CC(O)c2cc(N=NC(N)=O)c(O)cc21 (centres undefined) | inactive | inactive | inactive | inactive | inactive | inactive | inactive | inactive | inactive | inactive
4 | O=C(O)c1ccc(OCCn2ccnc2)cc1 | inactive | inactive | inactive | inactive | inactive | inactive | inactive | inactive | inactive | inactive
5 | Cc1onc(-c2ccccc2)c1C(=O)N[C@@H]1C(=O)N2[C@@H]1SC(C)(C)[C@@H]2C(=O)O | inactive | inactive | inactive | inactive | inactive | inactive | inactive | inactive | inactive | inactive
6 | CCCCCCCCCCCCCCCC(=O)OC[C@@H](COP(=O)([O-])OCC[N+](C)(C)C)OC(=O)CCCCCCCCCCCCCCC | inactive | inactive | inactive | inactive | inactive | inactive | inactive | inactive | inactive | inactive
7 | C[N+](C)(CCCCCC[N+](C)(C)C1c2ccccc2-c2ccccc21)C1c2ccccc2-c2ccccc21 | inactive | inactive | inactive | inactive | inactive | inactive | inactive | inactive | inactive | inactive
8 | O=S(O)CNc1ccc(S(=O)(=O)c2ccc(NCS(=O)O)cc2)cc1 | inactive | inactive | inactive | inactive | inactive | inactive | inactive | inactive | inactive | inactive
9 | CCCCCCCCCCCCCCCCCCCCCC(=O)Nc1ccn([C@@H]2O[C@H](CO)[C@@H](O)[C@@H]2O)c(=O)n1 | 11.9 µM (active) | inactive | inactive | inactive | inactive | inactive | inactive | inactive | inactive | inactive
10 | NCCC[C@H](N)C(=O)O | inactive | inactive | inactive | inactive | inactive | inactive | inactive | inactive | inactive | inactive
11 | CN1[C@@H]2CCC[C@H]1CC(NC(=O)c1nn(C)c3ccccc13)C2 (some centres undefined) | inactive | inactive | inactive | inactive | inactive | inactive | inactive | inactive | inactive | inactive
12 | OCC(O)COc1ccc(Cl)cc1 (centres undefined) | inactive | inactive | inactive | inactive | inactive | inactive | inactive | inactive | inactive | inactive
13 | CCCCCCCCCCCCCCCC(=O)OC[C@@H](NC(=O)C(Cl)Cl)[C@H](O)c1ccc([N+](=O)[O-])cc1 | inactive | inactive | inactive | inactive | inactive | 33.5 µM (active) | inactive | inactive | inactive | inactive
14 | CC#CCC(C)[C@H](O)/C=C/[C@@H]1[C@H]2C/C(=C/CCCC(=O)O)C[C@H]2C[C@H]1O (some centres undefined) | inactive | inactive | inactive | inactive | inactive | inactive | inactive | inactive | inactive | inactive
15 | O=P(O)(O)C(O)(Cc1cnc2ccccn12)P(=O)(O)O | inactive | inactive | inactive | inactive | inactive | inactive | inactive | inactive | inactive | inactive
16 | C=CCN1CCCC1CNC(=O)c1cc(S(N)(=O)=O)cc(OC)c1OC (centres undefined) | inactive | inactive | inactive | inactive | inactive | inactive | inactive | inactive | inactive | inactive
17 | Nc1ccn(C[C@@H](CO)OCP(=O)(O)O)c(=O)n1 | inactive | inactive | inactive | inactive | inactive | inactive | inactive | inactive | inactive | inactive

Row | Structure (SMILES) | Potency [1] | Potency [2] | Potency [3] | Potency [4] | Potency [5] | Potency [6] | Potency [7] | Potency [8] | Potency [9] | Potency [10]
18 | CCOC(=O)Cc1cccc(-c2cc(CCCCCCc3ccc(O[C@H]4O[C@H](COC(C)=O)[C@@H](OC(C)=O)[C@H](OC(C)=O)[C@@H]4OC(C)=O)c(-c4cccc(CC(=O)OCC)c4)c3)ccc2O[C@H]2O[C@H](COC(C)=O)[C@@H](OC(C)=O)[C@H](OC(C)=O)[C@@H]2OC(C)=O)c1 | inactive | inactive | inactive | inactive | inactive | inactive | inactive | inactive | inactive | inactive
19 | COc1ccc(C(=O)Nc2ccccc2CCC2CCCCN2C)cc1 (centres undefined) | inactive | inactive | inactive | inactive | inactive | inactive | inactive | inactive | inactive | inactive
20 | CC(=O)OC[C@H]1O[C@@H](O[C@H]2[C@H](O)[C@@H](OC(=O)c3ccccc3C(=O)O)[C@H](O)O[C@@H]2COC(C)=O)[C@H](O)[C@@H](OC(=O)c2ccccc2C(=O)O)[C@@H]1O | inactive | inactive | inactive | inactive | inactive | inactive | inactive | inactive | inactive | inactive
21 | CCOC(=O)COc1ccc2c(C)c(CCN(CC)CC)c(=O)oc2c1 | inactive | inactive | inactive | inactive | inactive | inactive | inactive | inactive | inactive | inactive
22 | CCOc1ccc(C[C@H]2NC(=O)CCSSC[C@@H](C(=O)N3CCC[C@H]3C(=O)N[C@@H](CCCN)C(=O)NCC(N)=O)NC(=O)[C@H](CC(N)=O)NC(=O)[C@H]([C@@H](C)O)NC(=O)[C@H]([C@@H](C)CC)NC2=O)cc1 ([Mpa][dY](Et)ITNCP[Orn]G-NH2; disulfide 1-6) | inactive | inactive | inactive | inactive | inactive | inactive | inactive | inactive | inactive | inactive
23 | C[C@H]1C[C@H]2[C@@H]3CCC4=CC(=O)C=C[C@]4(C)[C@@]3(F)[C@@H](O)C[C@]2(C)[C@@]1(O)C(=O)CCl | inactive | inactive | inactive | inactive | inactive | 11.9 µM (active) | inactive | inactive | inactive | inactive
24 | CN[C@@H]1CCc2[nH]c3ccc(C(N)=O)cc3c2C1 | inactive | inactive | inactive | inactive | inactive | inactive | inactive | inactive | inactive | 
25 | CO[C@H]1O[C@@H]2O[C@@]3(C)CC[C@H]4[C@H](C)CC[C@@H]([C@H]1C)[C@@]24OO3 | inactive | inactive | inactive | inactive | inactive | inactive | inactive | inactive | inactive | inactive
26 | CCOc1ccc(N=C(C)Nc2ccc(OCC)cc2)cc1 | inactive | inactive | inactive | inactive | inactive | inactive | inactive | inactive | inactive | inactive
27 | CC(C)(CO)[C@@H](O)C(=O)NCCC(=O)NCCSSCCNC(=O)CCNC(=O)[C@H](O)C(C)(C)CO | inactive | inactive | inactive | inactive | inactive | inactive | inactive | inactive | inactive | inactive
28 | CC(C)CN(C[C@@H](O)[C@H](Cc1ccccc1)NC(=O)O[C@@H]1CCOC1)S(=O)(=O)c1ccc(N)cc1 | inactive | inactive | inactive | inactive | inactive | inactive | inactive | inactive | inactive | inactive
29 | NCCCC[C@H](NC(=O)[C@@H]1CCCN1C(=O)[C@@H]1CSSC[C@H](NC(=O)CNC(=O)CNC(=O)CN)C(=O)N[C@@H](Cc2ccc(O)cc2)C(=O)N[C@@H](Cc2ccccc2)C(=O)N[C@@H](CCC(N)=O)C(=O)N[C@@H](CC(N)=O)C(=O)N1)C(=O)NCC(N)=O (H-GGGCYFQNCPKG-NH2; disulfide 4-9) | inactive | inactive | inactive | inactive | inactive | inactive | inactive | inactive | inactive | inactive
30 | CCOC(=O)CCC(=O)O[C@H]1[C@H](O[C@@H]2[C@@H](C)[C@H](O[C@H]3C[C@@](C)(OC)[C@@H](O)[C@H](C)O3)[C@@H](C)C(=O)O[C@H](CC)[C@@](C)(O)[C@H](O)[C@@H](C)C(=O)[C@H](C)C[C@@]2(C)O)O[C@H](C)C[C@@H]1N(C)C | inactive | inactive | inactive | inactive | inactive | inactive | inactive | inactive | inactive | inactive
31 | COc1ccc2c(=O)c(C)c(-c3ccccc3)oc2c1CN(C)C | inactive | inactive | inactive | inactive | inactive | inactive | inactive | inactive | inactive | inactive
32 | CC(CN(C)C)CN1c2ccccc2S(=O)(=O)c2ccccc21 (centres undefined) | inactive | inactive | inactive | inactive | inactive | inactive | inactive | inactive | inactive | inactive
33 | Cn1nnnc1SCC1=C(C(=O)O)N2C(=O)[C@@H](NC(=O)[C@H](O)c3ccccc3)[C@H]2SC1 | inactive | inactive | inactive | inactive | inactive | inactive | inactive | inactive | inactive | inactive
